Measurements taken from PubChem BioAssay (NCI).
This is part of a sample that, as a whole, favours compounds with a hit. Of some 83,000 tested, about 20% had one in any assay.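 Activity criterion: percent growth below 10, measured after cells in 96-well plates were exposed to a single compound concentration for 48 hours.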 Active and inactive are the calls of the source.

Assays:
Assay in all cases: NCI-60 one-dose screen, 48 h (100 = growth as untreated, 0 = no growth, -100 = all killed)
Settings in all cases: 10 µM unless noted
[1] = tested on: DU-145 prostate
[2] = tested on: K-562 leukemia
[3] = tested on: MALME-3M melanoma
[4] = tested on: MDA-MB-231 breast
[5] = tested on: RXF 393 renal
[6] = tested on: SF-268 CNS
[7] = tested on: SF-295 CNS
[8] = tested on: SF-539 CNS
[9] = tested on: UACC-257 melanoma
[10] = tested on: HCT-15 colon
[11] = tested on: HT29 colon
[12] = tested on: SNB-75 CNS
[13] = tested on: SNB-19 CNS
[14] = tested on: SK-MEL-5 melanoma
[15] = tested on: UACC-62 melanoma
[16] = tested on: LOX IMVI melanoma
[17] = tested on: SK-MEL-28 melanoma
[18] = tested on: U251 CNS
[19] = tested on: PC-3 prostate

Measured: growth

O=C(N/N=C/c1ccccc1Cl)c1ccccc1Nc1ccnc(C(F)(F)F)c1
active: [2] 4.98% | [3] 5.72% | [4] -17.1% | [5] -13.4% | [7] -41.1% | [8] 4.39% | [9] -2.5% | [11] 3.22% | [12] -14.5% | [14] -50.7% | [15] -32.7% | [16] 4.1%
inactive: [1] 29.4% | [6] 14.1% | [10] 10.4% | [13] 17.1% | [17] 25.7%

Cn1ncc(CC(=O)O)c1-n1nnc2cc(Cl)ccc2c1=O
inactive: [1] 109% | [2] 98.4% | [3] 93.9% | [4] 94.5% | [5] 114% | [6] 103% | [7] 91.7% | [8] 96.7% | [9] 100% | [10] 107% | [11] 103% | [12] 81.1% | [13] 96% | [18] 103% | [19] 103% | [14] 110% | [15] 94.8% | [16] 103% | [17] 144%

C=CCNc1nc(O)c(/C=C2\C=Nc3ncccc32)s1
active: [5] -41.3% | [6] -3.26% | [8] -66.2% | [9] 9.55% | [12] -67.3% | [18] 0.764% | [14] 2.01% | [15] 9.75% | [16] 0.553% | [17] -2.4%
inactive: [1] 12.7% | [2] 42.1% | [3] 40.2% | [4] 19.8% | [7] 13% | [10] 24.7% | [11] 26.4% | [13] 11% | [19] 12.6%

C#Cc1cccc(Nc2nc(Cl)nc3cc(NC(=O)CCl)ccc23)c1
active: [1] -93.5% | [2] -36.2% | [3] -83.3% | [4] -73% | [5] -94.2% | [6] -52.2% | [7] -86.9% | [8] -96.5% | [9] -53.9% | [10] -77.7% | [11] -37.8% | [12] -97.5% | [13] -77.1% | [18] -81.8% | [19] -85.6% | [14] -90.9% | [15] -80.5% | [16] -77.3% | [17] -94.4%

COc1ccc(/C=C/C(=O)c2ccc(-n3cc(CN4CCN(c5cc6c(cc5F)c(=O)c(C(=O)O)cn6C5CC5)CC4)nn3)cc2)cc1
inactive: [1] 83.2% | [2] 42.6% | [3] 66.2% | [4] 67.2% | [5] 64.2% | [6] 56% | [7] 94.9% | [8] 50.8% | [9] 78.7% | [10] 80.6% | [11] 29.6% | [12] 58.3% | [13] 67.7% | [18] 41.4% | [19] 56.3% | [14] 69% | [15] 53.9% | [16] 27.9% | [17] 79.7%

O=C1/C(=C/c2ccc(Br)cc2)COc2ccc(O)cc21
active: [2] 9.11% | [16] -1.48%
inactive: [1] 101% | [3] 91.7% | [4] 85.9% | [5] 95.9% | [6] 89.8% | [7] 100% | [8] 92.5% | [9] 103% | [10] 42.5% | [11] 28.9% | [12] 92.7% | [13] 87.3% | [18] 57% | [19] 77.4% | [14] 96% | [15] 79.3% | [17] 97.7%

O=C1c2cccnc2C(=O)c2c1c(C(=O)OCCCN1CCOCC1)c1ccccn21
active: [1] -84.2% | [2] -20.2% | [3] -53.9% | [5] 3.94% | [6] 5.83% | [7] -4.43% | [8] -43.2% | [9] -85.6% | [10] -42.2% | [11] -67.8% | [12] -81.3% | [13] 9.22% | [18] -70.7% | [19] -0.15% | [14] -94.9% | [15] -40.7% | [16] -29.1%
inactive: [4] 14.1% | [17] 37.7%

COC12C=C/C(=C(/C(=O)OCc3ccccn3)C(=O)CCCCCCCCC3(OC)C=C/C(=C(/C(=O)OCc4ccccn4)C(=O)CCCCCCCC1)O3)O2
active: [1] -24.5% | [2] -0.106% | [3] -60.1% | [4] 7.85% | [5] -82.5% | [6] -8.87% | [7] -25.7% | [8] -28.3% | [10] -37.5% | [11] 3.23% | [12] 1.28% | [18] -25.6% | [19] -37.4% | [14] -83.3% | [15] -52.5% | [16] -69.6% | [17] -11.1%
inactive: [9] 11% | [13] 12.5%

Nc1n[nH]c2cccc(C#Cc3cccc(C(=O)Nc4ccc(Cl)c(C(F)(F)F)c4)c3)c12
active: [2] 6.22%
inactive: [1] 83.6% | [3] 14.9% | [4] 40.4% | [5] 66.9% | [6] 61.7% | [7] 66.6% | [8] 33.5% | [9] 48.2% | [10] 56.4% | [11] 26% | [12] 65.7% | [13] 89.1% | [18] 69% | [19] 59.6% | [14] 46.7% | [15] 22.2% | [16] 18.1%

CC1=C(C(=O)c2ccccc2)C(c2ccc3c(c2)OCO3)NC(=S)N1 (configuration not stated)
active: [12] -1.4%
inactive: [1] 78.7% | [2] 24.6% | [3] 54.5% | [4] 79.1% | [5] 59.5% | [6] 75.8% | [7] 51.2% | [8] 36.4% | [9] 57.2% | [10] 33.7% | [11] 18.5% | [13] 63.8% | [18] 37.5% | [19] 61.5% | [14] 28.2% | [15] 51.6% | [16] 36.2% | [17] 70.9%

CCCCCCCC/C=C\CCCCCCCCOc1ccc(CC(=O)NCC[N+]2(C)CCCC2)cc1
inactive: [1] 78.4% | [2] 41.6% | [3] 66% | [4] 59.8% | [6] 62.8% | [7] 74.8% | [8] 65.4% | [9] 77.3% | [10] 84.8% | [11] 18.4% | [12] 43.4% | [13] 38% | [18] 15.1% | [15] 50.3% | [16] 72.8% | [17] 95.9%
active: [5] -45.3% | [19] 9.45%

CN(C)c1ccc(Cc2cc(-c3ccccc3)nn(C/C(=N/O)c3ccccc3)c2=O)cc1
inactive: [1] 91.8% | [2] 29.5% | [3] 66.2% | [4] 54% | [5] 61.4% | [6] 55.8% | [7] 45.5% | [8] 84.3% | [9] 62.8% | [10] 50.1% | [11] 32.9% | [12] 72.9% | [13] 64.4% | [18] 44.3% | [19] 30.9% | [14] 55.8% | [15] 39.3% | [16] 53% | [17] 72%

O=C1c2ccccc2C(=O)c2cc(Cn3c[n+](Cc4ccc5ccccc5c4)c4ccccc43)ccc21
active: [15] 4.86%
inactive: [1] 83.1% | [2] 17.6% | [3] 48% | [4] 26.2% | [5] 62.6% | [6] 49.3% | [7] 82.2% | [8] 70.6% | [9] 42.9% | [10] 89.8% | [11] 51.5% | [12] 42.3% | [13] 45% | [18] 57.1% | [19] 27.7% | [14] 34.1% | [16] 52%

CC(C)CCc1nc2ccc(NCc3ccc(OCCN4CCC(C)CC4)cc3)cc2[nH]1
inactive: [1] 89.4% | [2] 20.4% | [3] 32% | [4] 59.8% | [5] 61.6% | [6] 79.9% | [7] 90.4% | [8] 58% | [9] 96.3% | [10] 67.4% | [11] 40.3% | [12] 90.8% | [13] 88.6% | [18] 71.6% | [19] 61.4% | [14] 84.9% | [15] 82.5% | [16] 59.6% | [17] 75.7%

COC1CC(O)C2=C(CC3C(/C(C)=C\CC=C(C)C)CCC3(C)O2)C1=O (configuration not stated)
inactive: [1] 101% | [2] 96.7% | [3] 102% | [4] 115% | [5] 110% | [6] 91.1% | [7] 107% | [8] 109% | [9] 95.2% | [10] 110% | [11] 99.4% | [12] 107% | [13] 103% | [18] 99% | [19] 93.6% | [14] 99.2% | [15] 94.9% | [16] 106% | [17] 119%

CS(=O)(=O)c1cccc(Nc2ncc3cc(-c4ccccc4Cl)ccc3n2)c1
inactive: [1] 18.6% | [3] 11.8% | [6] 19.9% | [7] 20.9% | [9] 24.8% | [10] 12.1% | [13] 36.2% | [19] 12.3% | [17] 19.7%
active: [2] 1.05% | [4] 3.46% | [5] -14.3% | [8] -10.5% | [11] 1.92% | [12] -11.4% | [14] -49.1% | [15] 4.77% | [16] -6.95%

COc1ccc(Nc2nccc(Nc3ccc4[nH]ncc4c3)n2)cc1
active: [2] 4.96% | [10] 6.21% | [14] 1.85%
inactive: [1] 32% | [3] 76.1% | [4] 48.6% | [5] 31.8% | [6] 47% | [7] 47.7% | [8] 68.8% | [9] 46.2% | [11] 12.1% | [12] 65.8% | [13] 59.7% | [18] 35.5% | [19] 13.5% | [15] 38.6% | [16] 19% | [17] 65.8%
